Six compounds from PubChem BioAssay can be followed below.

Active and inactive are the calls of the source.

One assay concerns the target Albumin (Bos taurus) (UniProt P02769). Put plainly: bovine serum albumin binders on microarray, profiling panel, artefact control for SMM control protein annotation, biochemical, small-molecule microarray, Alexa647 label, 635/667 nm fluorescence (AID 1118).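 Further: score merges 667 nm emission intensity and signal-to-noise per printed compound spot.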 The following applies: BSA-A647 binding, fluorescence 635 nm, higher = more signal.
A short description of assay [1]: small-molecule microarray binders of probe aXIP, primary screen, biochemical, NeuroSMM set, 635/667 nm fluorescence (AID 1119).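 Further: probe is the protein aXip251-270 applied at 1 µg/mL to compound-printed slides; binding of probe to printed compounds measured as 667 nm fluorescence plus signal to noise.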 The conditions noted are these: higher = more signal, called active from +8 up or from −8 down.
The nature of assay [2]: small-molecule binders of probe aNOTCH3, primary screen, biochemical, small-molecule microarray, 635/667 nm fluorescence (AID 1120).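 Further: probe is a biotin-tagged antibody raised against NOTCH3 rather than NOTCH3 protein; score merges spot fluorescence near 667 nm with spot signal to noise.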 The conditions noted are these: higher = more signal.
A short description of assay [3]: small-molecule binders of probe aNOTCH2, primary screen, biochemical, small-molecule microarray, 635/667 nm fluorescence (AID 1121).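 Further: score merges feature fluorescence read at 667 nm with its signal to noise.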 The following applies: higher = more signal.
Assay [4] concerns the target Carbonic anhydrase 2 (Homo sapiens) (UniProt P00918). Put plainly: CAII small-molecule binders, profiling panel, biochemical, small-molecule microarray, Alexa647-labelled CAII (AID 1122). The conditions noted are these: CAII-A647 binding fluorescence, higher = more signal.
Assay [5] in a line: COS7 lysate on small-molecule microarray, probe aHis, 635 nm (AID 1123).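 Further: z-score combines 667nm fluorescence intensity with signal-to-noise per printed compound spot.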 The following applies: COS7 cell lysate, fluorescence, higher = more signal.
Assay [6] is described as follows: compound binding in COS7 lysate, probe aLAP1, primary screen, cell lysate, small-molecule microarray (AID 1124).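 Further: lysate comes from COS7 cells expressing LAP1 and is applied at 0.3 µg/mL; score merges spot fluorescence near 667 nm with signal-to-noise over triplicate slides.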 The conditions noted are these: probe aLAP1, fluorescence, higher = more signal.
The subject of another assay is Sam68 (KHDRBS1). Put plainly: Sam68 small-molecule binders, primary screen, biochemical, small-molecule microarray, 635 nm fluorescence (AID 1125).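 Further: score merges 667 nm channel intensity with signal to noise over triplicate slides.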 The conditions noted are these: small-molecule microarray binding, higher = more signal.
In assay [7] the test system is Chordin-like protein 2 (CHRDL2). Put plainly: CHRDL2 small-molecule binders, primary screen, biochemical, small-molecule microarray, 635 nm fluorescence (AID 1126).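 Further: printed compound slides probed with Chrdl2 protein at 4 µg/mL for 1 h at 4 C; score merges 667 nm emission intensity with signal to noise over three replicate slides.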 The conditions noted are these: small-molecule microarray binding, fluorescence 635 nm; higher = more signal.
The target of assay [8] is Concanavalin-A (Canavalia ensiformis) (UniProt P02866). Put plainly: ConA small-molecule binders, primary screen, artefact control for SMM control protein annotation, biochemical, small-molecule microarray, Alexa647 label, 635 nm (AID 1127).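 Further: z combines 667 nm emission intensity with signal-to-noise across three replicate slides.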 The conditions noted are these: ConA-A647 binding fluorescence, higher = more signal.
Sequence of Concanavalin-A (Canavalia ensiformis) (P02866 whole entry, looked up): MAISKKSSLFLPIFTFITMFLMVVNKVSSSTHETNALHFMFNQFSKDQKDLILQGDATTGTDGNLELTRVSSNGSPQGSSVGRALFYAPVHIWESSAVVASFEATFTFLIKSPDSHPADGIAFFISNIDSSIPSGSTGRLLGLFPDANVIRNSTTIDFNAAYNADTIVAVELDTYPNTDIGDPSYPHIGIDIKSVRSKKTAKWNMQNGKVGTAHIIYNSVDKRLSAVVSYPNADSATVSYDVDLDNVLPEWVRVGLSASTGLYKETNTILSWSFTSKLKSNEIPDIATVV
Assay [9] is described as follows: anti-His antibody binders, primary screen, artefact control for SMM control protein annotation, biochemical, small-molecule microarray, 635 nm fluorescence (AID 1128).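 Further: score merges feature fluorescence with signal-to-noise for each printed compound spot.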 The conditions noted are these: anti-His Alexa647 antibody binding, higher = more signal.
The subject of assay [10] is Human papillomavirus type 1a E7 protein (residues 1-88). Put plainly: HPV1a E7 small-molecule binders, primary screen, biochemical, small-molecule microarray, residues 1-88, 635 nm (AID 1129). The following applies: small-molecule microarray binding, fluorescence 635 nm; higher = more signal.
In assay [11] the target is Focal adhesion kinase 1 (Homo sapiens) (UniProt Q05397). The experiment in a line: small-molecule microarray binders of FAK, primary screen, biochemical, 635/667 nm fluorescence, BSA, DTT (AID 1130).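 Further: composite of spot emission at 667 nm and signal to noise over triplicate slides.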 The conditions noted are these: PTK2 binding, 635 nm fluorescence, higher = more signal.
Sequence of Focal adhesion kinase 1 (Homo sapiens) (Q05397 whole entry, looked up): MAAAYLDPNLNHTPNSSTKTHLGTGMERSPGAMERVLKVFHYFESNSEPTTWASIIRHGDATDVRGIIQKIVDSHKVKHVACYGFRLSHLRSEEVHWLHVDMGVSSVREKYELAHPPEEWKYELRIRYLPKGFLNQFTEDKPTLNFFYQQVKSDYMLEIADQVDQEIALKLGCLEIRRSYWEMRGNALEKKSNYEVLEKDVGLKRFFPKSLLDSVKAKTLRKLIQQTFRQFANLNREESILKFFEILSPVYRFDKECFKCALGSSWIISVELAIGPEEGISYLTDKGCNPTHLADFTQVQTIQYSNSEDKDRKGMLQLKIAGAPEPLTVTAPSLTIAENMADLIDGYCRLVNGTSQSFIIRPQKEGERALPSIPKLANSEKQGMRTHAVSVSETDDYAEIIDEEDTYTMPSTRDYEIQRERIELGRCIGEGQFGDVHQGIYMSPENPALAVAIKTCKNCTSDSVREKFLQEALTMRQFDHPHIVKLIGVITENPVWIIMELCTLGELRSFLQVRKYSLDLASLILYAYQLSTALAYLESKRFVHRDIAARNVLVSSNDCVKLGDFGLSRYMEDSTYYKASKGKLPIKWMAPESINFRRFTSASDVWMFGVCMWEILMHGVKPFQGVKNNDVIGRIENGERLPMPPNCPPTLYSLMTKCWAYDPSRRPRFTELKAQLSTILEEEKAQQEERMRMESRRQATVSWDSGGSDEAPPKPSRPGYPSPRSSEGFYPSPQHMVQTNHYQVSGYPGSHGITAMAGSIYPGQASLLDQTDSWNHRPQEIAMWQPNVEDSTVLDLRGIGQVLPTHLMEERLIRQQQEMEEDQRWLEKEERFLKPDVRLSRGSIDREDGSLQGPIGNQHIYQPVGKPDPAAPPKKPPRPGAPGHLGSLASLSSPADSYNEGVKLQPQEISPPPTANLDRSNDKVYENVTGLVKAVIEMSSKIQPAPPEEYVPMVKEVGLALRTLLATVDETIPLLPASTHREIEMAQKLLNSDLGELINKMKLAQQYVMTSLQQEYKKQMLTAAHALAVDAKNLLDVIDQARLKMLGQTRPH
Assay [12] relates to Fibrinogen (Alexa647-labelled). The experiment in a line: fibrinogen binders on compound microarrays, profiling panel, artefact control for SMM control-protein annotation, biochemical, small-molecule microarray, 635/667 nm fluorescence (AID 1131).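 Further: z-score merges 667 nm fluorescence with per-spot signal-to-noise over triplicate slides.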 The following applies: fibrinogen-A647 binding fluorescence, higher = more signal.
In assay [13] the target is Follistatin (Homo sapiens) (UniProt P19883). Put plainly: follistatin binders on small-molecule microarrays, primary screen, biochemical, small-molecule microarray, 635/667 nm fluorescence (AID 1132). The following applies: FST binding, 635 nm fluorescence, higher = more signal.
Sequence of Follistatin (Homo sapiens) (P19883 whole entry, looked up): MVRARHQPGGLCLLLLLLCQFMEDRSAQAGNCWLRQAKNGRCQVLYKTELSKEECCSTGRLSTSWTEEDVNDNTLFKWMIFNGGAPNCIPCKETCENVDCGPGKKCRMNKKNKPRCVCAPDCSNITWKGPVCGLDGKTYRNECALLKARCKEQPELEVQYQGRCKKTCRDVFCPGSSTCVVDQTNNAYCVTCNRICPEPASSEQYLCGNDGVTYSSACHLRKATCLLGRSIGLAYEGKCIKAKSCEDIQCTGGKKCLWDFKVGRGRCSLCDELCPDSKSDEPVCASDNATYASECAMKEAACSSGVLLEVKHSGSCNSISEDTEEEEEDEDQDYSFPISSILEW
Assay [14] has as its target Fibroblast growth factor 2 (Homo sapiens) (UniProt P09038). Put plainly: FGF2 binders on small-molecule microarrays, primary screen, biochemical, small-molecule microarray, 635/667 nm fluorescence (AID 1133). The conditions noted are these: small-molecule microarray binding, FGF2, fluorescence 635/667; higher = more signal.
A short description of assay [15]: mitochondrial membrane potential change in A549 cells, profiling panel, cell-based, JC-1 fluorescence, basal, 24 h, 100 nL (AID 1138).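 Further: A549 lung adenocarcinoma cells under basal conditions with no added stimulus; test concentration not given here.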 The following applies: higher = more signal.
For the next assay, the system named is Lefty1. The experiment in a line: Lefty1 binders on small-molecule microarrays, primary screen, biochemical, small-molecule microarray, 635/667 nm fluorescence (AID 1139). The conditions noted are these: small-molecule microarray binding, fluorescence 635/667; higher = more signal.
In assay [16] the test system is wheat germ agglutinin (Triticum aestivum), Alexa647-labelled. Put plainly: wheat germ agglutinin binders on compound microarrays, profiling panel, artefact control for SMM control-protein annotation, biochemical, small-molecule microarray, 635/667 nm fluorescence (AID 1140).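 Further: score merges 667 nm feature emission with signal to noise over triplicate slides.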 The following applies: WGA-A647 binding, 635 nm fluorescence, higher = more signal.
Assay [17] has as its target Luciferin 4-monooxygenase (Photinus pyralis) (UniProt P08659). Put plainly: firefly luciferase enzyme inhibitors, primary screen, biochemical, luminescence, purified enzyme, 2006 set (AID 1141).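 Further: cell-free assay with purified firefly luciferase at 100 ng per well in PBS; test concentration not given here.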 The conditions noted are these: SteadyGlo luminescence, 30 min, higher = more signal, called active from +8 up or from −8 down.

Sequence of Albumin (Bos taurus) (P02769 whole entry, looked up): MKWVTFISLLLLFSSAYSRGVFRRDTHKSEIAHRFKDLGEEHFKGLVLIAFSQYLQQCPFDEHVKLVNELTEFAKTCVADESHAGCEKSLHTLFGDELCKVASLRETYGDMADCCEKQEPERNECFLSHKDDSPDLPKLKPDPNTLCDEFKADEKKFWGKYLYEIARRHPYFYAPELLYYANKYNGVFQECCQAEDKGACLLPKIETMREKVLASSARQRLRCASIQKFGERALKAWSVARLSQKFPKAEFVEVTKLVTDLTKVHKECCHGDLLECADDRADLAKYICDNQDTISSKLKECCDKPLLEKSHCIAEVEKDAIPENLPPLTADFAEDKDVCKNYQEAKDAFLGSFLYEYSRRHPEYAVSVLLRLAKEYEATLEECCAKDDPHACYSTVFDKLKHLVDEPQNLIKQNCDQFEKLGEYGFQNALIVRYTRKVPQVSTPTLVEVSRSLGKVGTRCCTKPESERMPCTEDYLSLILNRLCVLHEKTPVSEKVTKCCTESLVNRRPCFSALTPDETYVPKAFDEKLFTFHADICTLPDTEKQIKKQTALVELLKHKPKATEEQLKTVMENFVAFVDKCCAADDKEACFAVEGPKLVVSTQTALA
Sequence of Luciferin 4-monooxygenase (Photinus pyralis) (P08659 whole entry, looked up): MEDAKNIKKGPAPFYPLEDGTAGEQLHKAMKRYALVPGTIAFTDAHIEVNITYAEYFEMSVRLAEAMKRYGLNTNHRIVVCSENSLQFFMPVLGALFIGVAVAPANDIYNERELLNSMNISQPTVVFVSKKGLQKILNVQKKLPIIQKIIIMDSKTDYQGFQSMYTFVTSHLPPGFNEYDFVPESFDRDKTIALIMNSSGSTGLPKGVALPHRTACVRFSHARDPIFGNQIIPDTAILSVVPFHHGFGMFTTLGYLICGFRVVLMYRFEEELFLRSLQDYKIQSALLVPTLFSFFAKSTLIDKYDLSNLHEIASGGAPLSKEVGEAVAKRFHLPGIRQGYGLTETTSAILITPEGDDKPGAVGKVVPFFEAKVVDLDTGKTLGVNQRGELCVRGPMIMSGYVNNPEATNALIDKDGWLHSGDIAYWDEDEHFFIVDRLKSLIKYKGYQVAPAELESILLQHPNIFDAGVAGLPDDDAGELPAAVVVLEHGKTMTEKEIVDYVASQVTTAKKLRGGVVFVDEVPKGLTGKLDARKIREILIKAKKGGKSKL
Sequence of Fibroblast growth factor 2 (Homo sapiens) (P09038 whole entry, looked up): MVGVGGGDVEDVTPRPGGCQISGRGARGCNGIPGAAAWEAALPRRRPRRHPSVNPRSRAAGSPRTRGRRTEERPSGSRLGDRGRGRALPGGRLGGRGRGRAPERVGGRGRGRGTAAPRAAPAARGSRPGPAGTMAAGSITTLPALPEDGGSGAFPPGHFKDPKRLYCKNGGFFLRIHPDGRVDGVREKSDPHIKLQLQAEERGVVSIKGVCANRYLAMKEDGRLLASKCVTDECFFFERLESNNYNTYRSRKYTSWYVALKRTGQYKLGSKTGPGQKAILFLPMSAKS

For `CCOC(=O)[C@H](CC(C)C)NC(=O)CCC1CC(OC(=O)NCCc2ccc(F)cc2)CC2(CCCC(COC(=O)NCc3cccc4ccccc34)O2)O1` (stereo not given in full), the composite z-score with Albumin (Bos taurus) is 0.426; in assay [2] it was -0.235; in [3], 0.12; in [4], 0.276; in assay [5] it was 0.96; in assay [6], -0.138. The composite z-score in the assay with Sam68 (KHDRBS1) came out at 0.695; in [7] it was 0.282; in [8] it was 0.873; in [9] it was 0.229; in assay [10], 0.982; in assay [11] it was 0.2. For the same compound, the composite z-score in assay [12] came out at 0.279; in assay [13] it was 1.27; in assay [14], 0.634; in the assay on Lefty1, 0.774; in assay [16], 0.0787. Also, the composite Z-score in assay [1] was -0.275 (inactive). In addition, the z-score in assay [15] is 0.755; in [17], 0.6 (inactive).
As to `CC(C)=NOC[C@@H](O)[C@H]1O[C@@H]2OC(C)(C)O[C@@H]2[C@H]1O`, the composite z-score with Albumin (Bos taurus) is 0.255; in assay [2], -0.349; in assay [3], -0.273; in [4], -0.0402; in assay [5], 1.85; in [6], 0.116. Further, the composite z-score in the assay with Sam68 (KHDRBS1) was 0.968; in assay [7] it was 0.537; in assay [8], 0.929; in assay [9] it was -0.0333; in assay [10], 0.491; in [11] it was 0.17. In addition, the composite z-score in assay [12] was determined as 0.0104; in [13], 0.464; in [14] it was 0.57; in the assay with Lefty1, 0.507; in assay [16] it was 0.0212. For the same compound, the composite Z-score in assay [1] is 0.559 (inactive). The z-score is 0.225 in assay [15] and -0.394 (inactive) in assay [17].
For `C[C@@H](c1ccccc1)N1C(=O)[C@H]2[C@H]3[C@H](O)[C@H](O)CC(=NOCc4ccccc4)[C@@H]3CC[C@H]2C1=O`, the composite z-score with Albumin (Bos taurus) is 0.758; in assay [2], -0.0055; in assay [3], -0.0467; in assay [4] it was -0.247; in [5] it was 0.043; in [6], 0.017. For the same compound, the composite z-score was -0.105 in the assay with Sam68 (KHDRBS1); 0.823 in [7]; -0.577 in assay [8]; 0.151 in assay [9]; -0.513 in assay [10]; 0.0826 in [11]. The composite z-score in assay [12] was 0.0844; in assay [13] it was -0.7; in [14] it was -0.0815; in the assay with Lefty1 it was -0.684; in assay [16], 0.32. Further, the composite Z-score in [1] is 0.081 (inactive). Also, the z-score in assay [15] is -0.781; in [17], 0.747 (inactive).
For `CC(C)CON=C1C[C@@H](O)[C@@H](O)[C@@H]2[C@@H]3C(=O)N(Cc4ccc5c(c4)OCO5)C(=O)[C@@H]3CC[C@@H]12`, the composite z-score with Albumin (Bos taurus) was 0.713; in assay [2] it was -0.179; in assay [3], -0.0891; in assay [4], 0.614; in assay [5] it was 0.862; in assay [6] it was -0.0121. In addition, the composite z-score was 0.853 in the assay on Sam68 (KHDRBS1); -0.0113 in [7]; 0.922 in assay [8]; 0.918 in assay [9]; 0.245 in [10]; 0.227 in assay [11]. Also, the composite z-score in [12] was 0.655; in assay [13], 0.0087; in assay [14], 1.22; in the assay with Lefty1, -0.0226; in assay [16], 0.0667. Besides, the composite Z-score in [1] is 0.311 (inactive). In addition, the values for the z-score in assay [15] and in assay [17] were 0.0679 and 0.966 (inactive), respectively.
As to `CO[C@@H](C1CCCCC1)[C@@H](C)[C@H](OCc1cccc(Br)c1)[C@@H](C)CO`, the composite z-score with Albumin (Bos taurus) was -0.0658; in assay [2], -0.207; in [3], -0.209; in [4] it was -0.17; in assay [5], -0.111; in assay [6], -0.0972. In addition, the composite z-score in the assay with Sam68 (KHDRBS1) is -0.0221; in assay [7], 0.908; in assay [8], -0.153; in assay [9], -0.833; in assay [10], -0.0434; in assay [11] it was -0.299. For the same compound, the composite z-score is -0.106 in assay [12]; 0.265 in [13]; 0.286 in [14]; 0.407 in the assay with Lefty1; -0.181 in assay [16]. Also, in assay [1], the composite Z-score was -0.188 (inactive). The z-score in [15] is -0.72; in assay [17], 0.158 (inactive).
Take `O=C1[C@H]2[C@H]3[C@H](O)[C@H](O)CC(=NO[C@@H]4O[C@H](CO)[C@@H](O)[C@H](O)[C@H]4O)[C@H]3CC[C@H]2C(=O)N1c1ccc(F)cc1F`: the composite z-score was -0.168 with Albumin (Bos taurus); 0.196 in assay [2]; -0.177 in assay [3]; -0.556 in assay [4]; -0.258 in [5]; 0.0482 in [6]. Also, the composite z-score with Sam68 (KHDRBS1) is 1.07; in [7] it was -0.819; in assay [8], -1.06; in assay [9], -1.26; in assay [10], -0.162; in assay [11] it was 0.633. The composite z-score in assay [12] was 0.192; in assay [13], -1.22; in assay [14], 0.502; with Lefty1 it was -0.152; in assay [16] it was -0.052. Besides, in assay [1], the composite Z-score is -0.463 (inactive). Further, the z-score was -0.352 in assay [15] and 1.42 (inactive) in assay [17].
